# Source: PubChem (Sanford-Burnham Center for Chemical Genomics)
# In the library only some 4% were active in any assay of this set; here they are far more common.
# Peg3 prom inh = inhibitors of Peg3 promoter | HeLa PEG-Prom luciferase reporter, luminescence, overnight | inhibition, % at 20 µM | 360,000 tested, 1.7% active | AID 588405;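 active means inhibition of at least 50% at 20 µM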
# TWEAK Fn14 block = inhibitors of TWEAK-Fn14 interaction signaling; TWEAK-stimulated Fn14 reporter cells, luciferase luminescence, 8 h; inhibition, % at 10 µM; 360,000 tested, 2% active; AID 1159606; in the data active means inhibition above about 50%
# HIF-2a block = blocks HIF-2a reporter activity. 360,000 tested, 0.72% active. inhibition, % at 18.8 µM. 786-0 RCC cells HIF-2a reporter, luciferase luminescence, overnight. AID 624352;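 active means inhibition of the luminescence signal of 40% or more relative to plate controls, in a single-dose primary screen at 18.75 µM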
# TROY signal inh = inhibitors of TROY-dependent NF-kB signaling; Q293 LMP1-TROYcd NF-kB luciferase reporter, 4 h; inhibition, % at 10 µM; 360,000 tested, 0.98% active; AID 1347056;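 active means compounds whose plate-normalised and pattern-corrected inhibition of the luciferase reporter signal at the single screening dose is 50% or more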
# CF NFkB inh = cystic fibrosis NF-kB activation inhibition | KKLEB NF-kB-GFP reporter, PAF-induced, GFP fluorescence overnight | inhibition, % at 5 µM | 360,000 tested, 0.86% active;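 active means at least 50% inhibition at 5 µM, scaled per plate between neutral and stimulator controls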;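 further: PAF is a Pseudomonas aeruginosa culture filtrate used as stimulus; plate controls were PAF-stimulated DMSO wells for no effect and unstimulated DMSO wells for full effect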
# KKLEB tox = reduces viability of KKLEB cystic fibrosis airway cells | KKLEB CF airway cells viability, ATPlite luminescence, overnight; hits give low values; cells stimulated with P. aeruginosa culture filtrate | activity change (cytotoxicity), % at 5 µM | 360,000 tested, 0.36% active;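 active means corrected activity change at or below -50% at 5 µM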
# Starred values were filed as active, the others as inactive; nt = no result given.
SMILES,Peg3 prom inh,TWEAK Fn14 block,HIF-2a block,TROY signal inh,CF NFkB inh,KKLEB tox
Oc1ccc(C[C@H]2CNCCN2CC2CCCCC2)cc1,-7,12,-1,2,17,0
N#CC1=C(N)C(C#N)(C#N)[C@H](c2cccnc2)[C@H]2CN(C(=O)OCc3ccccc3)CC=C12,-2,6,11,-20,14,-10
CC1(C)OC(=O)C2=C(C[C@@H](CCc3ccccc3)O[C@@H]2c2ccc(Cl)cc2)O1,nt,-26,-33,-12,nt,nt
CCCNC(=O)C(CC)NC(=O)c1cccc([N+](=O)[O-])c1 (centres undefined),1,-7,5,7,1,-3
COc1ccc(-n2cc(-c3ccccc3)c3c(NCCCN4CCOCC4)ncnc32)cc1,25,-1,24,5,4,-8
Cc1ccc(N=Nc2ccc3ccccc3c2O)cc1,6,95*,-7,78*,4,-63*
CC(=O)c1ccc(-n2c(CCC(=O)O)ccc2-c2ccc(C)cc2)cc1,-1,19,-4,-33,-19,5
CSc1nc2ccc(NC(=O)c3ccccn3)cc2s1,-91,72*,-32,26,-4,-39
NC(=O)c1ccc(NC(=O)COC(=O)c2ccc(Br)c(S(=O)(=O)N3CCOCC3)c2)cc1,-7,-17,-3,3,8,5
CCCNc1nc(N)nc(-c2cc(Cl)ccc2OC)n1,14,12,12,2,-6,1
COc1cc(C(=O)NC2CCN(C)CC2)ccc1Nc1ncc2c(n1)N(C1CCCC1)CCC(=O)N2C(C)C,69*,-54,-11,-39,-102,-15
COc1ccc(CNC(=O)[C@@H](NC(=O)C2CCN(S(=O)(=O)c3ccc(C)cc3)CC2)C(C)C)cc1OC,-7,4,2,2,-1,1
O=C1/C(=C/c2cccc([N+](=O)[O-])c2)CCc2ccccc21,27,93*,-43,-39,24,-16
CCCCCCCCNS(=O)(=O)CCNCc1ccc(OC)cc1,61*,3,13,6,11,-19
O=C(COC(=O)c1ccccc1NCCO)NCC1CCCCC1,-37,50*,-96,24,11,-12
Cc1ccc(Cl)cc1N1CCN(C(=O)C2CCN(S(=O)(=O)c3c(C)nn(C)c3C)CC2)CC1,51*,30,9,29,12,-13
Cc1ccc(-n2nc3c(N4CCC(C(=O)NCc5cccc(F)c5)CC4)nnc(C)c3c2C)cc1,16,-17,19,2,19,-10
CC1CCCCC1NC(=O)COC(=O)c1c2c(nc3ccccc13)/C(=C/c1ccco1)CC2 (centres undefined),-19,50*,-4,0,-10,0
CCOc1ccccc1C(=O)OC(C)C(=O)Nc1ccc(S(=O)(=O)N2CCCC2)cc1 (centres undefined),8,3,4,10,1,0
CCc1nc2ccc(C(=O)Nc3cc(-c4ccccc4)ccc3OC)cn2c1N(C)Cc1ccc(OC)cc1,-13,-3,-39,-15,29,-18
Cc1cc(SCC(=O)N/N=C/c2ccc(O)cc2O)nc2ccccc12,54*,3,14,33,1,-1
Cc1ccc(N2CC(C(=O)Nc3cccnc3)CC2=O)cc1Cl (centres undefined),7,-23,14,-7,0,-5
Cc1ccc(S(=O)(=O)N(C)CC(=O)O/N=C(\N)c2cccc(Br)c2)cc1,21,-8,-4,29,29,-39
COC(=O)[C@@]1(Cc2ccccc2)[C@@H]2C(=CC(=O)[C@H]2CC(=O)C(=O)N(C)C)CN1C(=O)c1ccccc1,9,37,68*,8,14,14
CCc1ccc2oc(-c3cc(N)ccc3Cl)nc2c1,-33,83*,-5,57*,-8,-9
SMILES,Peg3 prom inh,TWEAK Fn14 block,HIF-2a block,TROY signal inh,CF NFkB inh,KKLEB tox
C[C@@H]1CN([C@H](C)CO)C(=O)Cc2cc(NC(=O)Nc3ccccc3)ccc2O[C@@H]1CN(C)C(=O)Nc1ccc2c(c1)OCO2,1,-19,-5,-4,5,-15
Cc1ccc(OCC(=O)Nc2c(C)ccc3nsnc23)cc1,12,-6,2,-11,4,2
CC(=O)c1cn(CC(=O)Nc2ccccc2C(F)(F)F)c2ccccc12,12,9,26,6,2,-3
CCC(CC)c1nnc(NC(=O)c2cccc(S(=O)(=O)N3CCc4ccccc43)c2)s1,9,41,3,39,5,-1
O=C(CN(c1ccccc1F)S(=O)(=O)c1ccccc1)Nc1ccc2c(c1)OCCO2,-4,75*,-19,45,6,-9
CCOc1ccccc1-c1nc(CN2CCN(C(=O)c3ccco3)CC2)c(C)o1,-4,-7,12,2,6,8
O=C(Cc1ccccc1)N/N=C/c1cc(Br)cs1,-90,-29,-144,-35,15,-2
CCOC(=O)CSC1=NC(=O)/C(=C/c2ccc(Br)cc2)S1,75*,-31,-130,-9,42,-16
Cc1cc(C)c(C#N)c(SCc2cn3ccccc3n2)n1,-171,41,-142,54*,12,-3
Nc1nsc2ccccc12,51*,26,-8,12,-14,-2
CCOc1ccc(S(=O)(=O)N(C)c2ccc(OCC(=O)Nc3nc4ccccc4s3)cc2)cc1,15,74*,11,34,-12,6
COc1cccc(C(c2c(NC(=O)c3ccco3)sc(C)c2C)N2CCOCC2)c1 (centres undefined),-10,82*,-22,36,-2,6
COc1cccc2cc(S(=O)(=O)c3ccccc3)c(=Nc3ccc4c(c3)OCCO4)oc12,3,78*,13,17,18,-11
COc1ccc(CC(=O)N2CCOCC2)cc1,0,99*,2,-15,13,-14
CC(=O)Oc1ccc2occ(C(=O)c3ccccc3)c2c1,-307,-5,-37,-27,-17,21
O=C(NC1CCCCC1)C(c1ccccc1)N(Cc1ccco1)C(=O)c1csnn1 (centres undefined),12,64*,1,4,-4,-8
OC(CNCC(c1ccc(Cl)cc1Cl)c1c[nH]c2ccccc12)c1ccccc1 (centres undefined),110*,74*,17,79*,19,-17
CCN1C(=O)[C@H]2[C@@H](c3ccc(-c4ccc(Cl)c(Cl)c4)c(OC)c3)N3CCCC[C@@]3(C(=O)OC)[C@H]2C1=O,32,36,15,9,25,-6
COc1cc(NC(C)CCCN)c2ncccc2c1 (centres undefined),-11,86*,-1,-4,23,-19
CC(C)(C)OC(=O)N1O[C@H]2CC1[C@@H]1[C@@H]2N=NN1CCc1ccncc1,0,-8,8,-8,8,-10
COc1ccc(-n2c(O)c(/C=N/NS(=O)(=O)c3ccc(C)cc3)c3ccccc3c2=O)cc1OC,3,6,12,20,-25,-4
